This is a sample that favours compounds with a hit; in the whole collection about 27% have one here.
sEH inhibitor – blocks human soluble epoxide hydrolase activity | P34913 | recombinant human sEH enzymatic activity assay | inhibition, % at 2 µM | hit rate 0.34% among 91,000; in the data active = inhibition above about 80%
Target sequence (P34913 whole entry, looked up): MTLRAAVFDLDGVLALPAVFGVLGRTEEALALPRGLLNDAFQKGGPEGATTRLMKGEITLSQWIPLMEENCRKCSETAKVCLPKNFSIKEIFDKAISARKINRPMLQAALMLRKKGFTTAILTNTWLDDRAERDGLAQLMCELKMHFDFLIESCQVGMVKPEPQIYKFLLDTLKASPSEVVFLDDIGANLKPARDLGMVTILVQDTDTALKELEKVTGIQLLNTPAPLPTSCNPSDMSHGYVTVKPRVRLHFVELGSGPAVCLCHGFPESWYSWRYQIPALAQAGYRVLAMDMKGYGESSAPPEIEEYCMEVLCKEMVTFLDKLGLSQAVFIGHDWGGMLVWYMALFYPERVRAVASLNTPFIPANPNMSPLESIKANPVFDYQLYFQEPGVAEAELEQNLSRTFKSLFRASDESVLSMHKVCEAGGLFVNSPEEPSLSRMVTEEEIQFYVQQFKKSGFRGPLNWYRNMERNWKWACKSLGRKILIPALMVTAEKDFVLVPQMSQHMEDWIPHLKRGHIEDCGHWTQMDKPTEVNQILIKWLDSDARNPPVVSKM
CYP2C19 inh – inhibitors of human CYP2C19; P33261; CYP2C19 Supersomes, luciferin-H EGE luminescence, 30 min; inhibition, % at 5 µM; hit rate 21% among 96,000;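 active = CYP2C19 inhibition above a set limit at 5 µM in the primary screen, cut at about 50% in these data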;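 note: plate controls were negative control wells for no effect and 2.5 mM tranylcypromine positive control for full effect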
CYP2C9 act – activators of human CYP2C9. P11712. recombinant CYP2C9, luciferin-H conversion, luminescence; stronger effect = higher value; factor 1 = untreated enzyme, 0 = blocked. activation factor at 5 µM. hit rate 1.4% among 96,000. AID 1024;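 active = activation factor of 2 or more for CYP2C9 at a 5 µM dose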;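 note: 0 = sulfaphenazole-blocked wells and 1 = vehicle-only wells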
sEH act – activators of human soluble epoxide hydrolase; P34913; purified human sEH enzymatic activity, activator screen; activation, % at 2 µM; hit rate 0.04% among 91,000; AID 717; in the data active = activation above about 37%
CYP2C9 inhib – inhibitors of human CYP2C9 | P11712 | CYP2C9 Supersomes, luciferin-H conversion, luminescence | inhibition, % at 5 µM | hit rate 20% among 96,000 | AID 777;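 active = blocking of liver enzyme CYP2C9 beyond about 50% at 5 µM, limit read from the data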
CYP2C19 activ – cytochrome P450 2C19 (human) activation; activation factor at 5 µM; P33261; 96,000 tested, under 10 active; recombinant CYP2C19, luciferin-H EGE luminescence; stronger effect = higher value; 0 = fully inhibited enzyme, 1 = untreated enzyme;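 active = activation factor of at least 2 at 5 µM in the primary screen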;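 note: 0 = wells with 2.5 mM tranylcypromine and 1 = vehicle-only wells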
* hit, by the source's call; x = not tested or not shown; ! = not active in a repeat.

SMILES	sEH inhibitor	CYP2C19 inh	CYP2C9 act	sEH act	CYP2C9 inhib	CYP2C19 activ
Cc1ccc(NS(=O)(=O)c2cc(C(=O)N3CCOCC3)ccc2C)cc1C	-3	26	0.9	5	8	0.7
CCOC(=O)CC(C#N)c1cn(C)c2ccccc12 (stereo unspecified)	7	88*	3.5*	-6	-249	0.1
Cc1cc(Cl)cc(C)c1OCC(=O)O	x	-22	1.3	x	-30	1.2
CC1CCC2C(C1)c1sc(=O)[nH]c1SC2(C)C (stereo unspecified)	0	4	0.9	0	6	1
COc1cc(C2=NOC(C(=O)N3CCOCC3)C2)cc(OC)c1OC (stereo unspecified)	13	-11	1.1	-11	-11	1.1
CCN(CCO)c1cc(Cl)nc(SC)n1	-7	-7	1.9	10	-90	1.1
O=S(=O)(NC1CCCC1)c1ccc(S(=O)(=O)N2CCN(c3ccccc3)CC2)cc1	-17	-5	0.8	14	16	1.1
Cc1ccc(NC(=O)CN(C)S(=O)(=O)c2cccc3nsnc23)cc1Cl	8	40	0.2	-2	84*	0.6
O=C(CN1C(=O)C2CCCN2c2ncc(Cl)cc21)NCc1ccc2c(c1)OCO2 (stereo unspecified)	8	40	0.8	-6	16	0.6
CCOC(=O)CSc1nnc(CNC(=O)c2ccccc2OC)n1-c1ccc(OC)cc1	1	-6	1	-3	-4	1.1
Cc1ccc(NC(=O)CCn2cccc2)cc1Cl	12	86*	0.7	-14	32	0.1
COCc1cc(=O)[nH]c(Nc2nc3ccc(C)cc3o2)n1	-6	21	0.5	5	48	0.8
Cc1cccc(-n2nnc(C(=O)Nc3ccc(F)cc3)c2N)c1	4	-6	2.7*	-4	-166	1.1
CNC(=S)NCc1ccc(Cl)cc1	-4	x	x	2	x	x
O=C(NCc1ccncc1)C1COc2ccccc2O1 (stereo unspecified)	1	51*	0.6	-2	37	0.5
Cc1ccc(Cl)cc1N1CCN(Cc2nnnn2C2CCCCC2)CC1	-7	44	0.4	8	58*	0.6
CC(C)CCSc1nc(N2CCOCC2)c2c(c1C#N)CC(C)(C)OC2	6	63*	0	-5	98*	0.4
CC(Sc1ccc2c(c1)OCCO2)C(=O)Nc1ccc2c(c1)OCO2 (stereo unspecified)	x	100*	0.1	x	90*	0
O=C(COc1ccc(-c2nnco2)cc1)N1CCN(S(=O)(=O)c2ccc3ccccc3c2)CC1	5	29	1.1	-7	-7	0.7
CN1CCN(C(c2cccnc2)c2ccc3cccnc3c2O)CC1 (stereo unspecified)	-8	25	0.9	5	8	0.8
CC1=CC(C)(C)N(C(=O)CSc2ncn[nH]2)c2ccc(C)cc21	-6	89*	0.4	4	55*	0.1
Cc1ccc(S/C=C\C(=O)c2ccccc2)cc1	-16	12	0.9	11	10	0.9
O=C(CC(O)(c1ccccc1)C(F)(F)F)c1cccs1 (stereo unspecified)	-1	44	0.8	-2	22	0.6
O=C(c1ccc(S(=O)(=O)N2CCCC2)cc1)N1CCCc2ccccc21	4	97*	0.1	-3	88*	0
Cc1ccc(CN(C(=O)Cn2nnc3ccccc32)C(C(=O)NCc2ccco2)c2cccs2)cc1 (stereo unspecified)	-19	73*	0.6	19	40	0.3
SMILES	sEH inhibitor	CYP2C19 inh	CYP2C9 act	sEH act	CYP2C9 inhib	CYP2C19 activ
CN(CCc1ccccn1)Cc1ccc(Cl)cc1Cl	1	68*	1	0	2	0.3
Cc1ccc(/C=C/C(=O)c2ccc(C)cc2)cc1	-2	x	x	2	x	x
O=C(O)c1ccccc1NS(=O)(=O)c1cccc(C(F)(F)F)c1	-2	60*	0.5	5	51*	0.4
O=C(CCCCCNc1nc(=S)[nH]c2ccccc12)N1CCN(c2ccccn2)CC1	4	57*	0.4	-6	62*	0.4
COc1ccc(C(c2nnnn2C2CCCCC2)N2CCN(c3ccccc3)CC2)cc1 (stereo unspecified)	3	72*	0.3	-6	75*	0.3
CCOC(=O)c1sc(NC(=O)CSc2nc3c(cc2C#N)CCC3)c(C#N)c1C	1	x	x	2	x	x
Cc1ccc(NC(=O)C2CC(=O)OC23CCOC(C)(C)C3)cc1 (stereo unspecified)	-16	66*	1.1	17	-10	0.3
N#C/C(=N\O)c1nc(-c2ccccc2)cs1	2	33	0.4	2	62*!	0.7
Cc1c(C#N)c2ccccc2n1CC(=O)NCc1ccccc1	1	x	x	-1	x	x
Cc1cc(C)cc(-n2c(C)cc(C(=O)CSc3nnnn3C)c2C)c1	-9	61*	0.4	11	64*	0.4
CCOC(=O)c1cccc(N2C(=O)c3ccccc3S2(=O)=O)c1	-8	56*	0.3	11	68*	0.4
O=C(Nc1ccc2c(c1)OCCO2)C1CCCN(S(=O)(=O)c2cccs2)C1 (stereo unspecified)	59	42	0.5	-60	47	0.6
Nc1ccc(CN2CCCCCC2)cc1	4	x	x	-4	x	x
Cc1ccc(NS(=O)(=O)c2ccc(CCC(=O)N3CCOCC3)cc2)cc1	15	19	0.9	-12	12	0.8
Cc1cc(C)n(Cc2ccc(NC(=O)c3c([N+](=O)[O-])c(C)nn3C)cc2)n1	4	-9	0.7	-2	29	1.1
Cc1ccc(-n2ccnc2SCC(=O)N(CC(C)C)C2CCS(=O)(=O)C2)c(C)c1 (stereo unspecified)	-2	32	0.9	2	14	0.7
COc1ccc(S(=O)(=O)N2CCCCC2)cc1C(C)C	1	31	0.8	-1	22	0.7
CCn1c(SCC(=O)Nc2nc(-c3ccccc3)cs2)nnc1-c1ccccc1O	4	89*	0	-7	95*	0.1
CC1Oc2ccccc2N(Cc2ccccc2F)C1=O (stereo unspecified)	15	90*	0.3	-13	67*	0.1
CC1Cc2nc(SCC(=O)Nc3ccc(F)cc3)n(C)c(=O)c2S1 (stereo unspecified)	0	14	0.4	2	64*	0.9
N#C/C(=C\c1ccccc1Cl)C(=O)NC(=O)Oc1ccccc1	3	-1	1.2	-5	-23	1
CC(=O)N1CCC2(CC1)CC(=O)c1cc(OCC(=O)NCc3ccc(C)cc3)ccc1O2	13	41	0.5	-12	47	0.6
Cc1ccc(S(=O)(=O)Cc2nc3ccccc3c(=O)[nH]2)cc1	-3	85*	0.8	4	24	0.2
C(=N\N1CCN(C2c3ccccc3-c3ccccc32)CC1)/c1cccnc1	27	84*	0.1	-24	91*	0.2
Cc1ccc(C(=O)Nc2nc(=O)n(C)s2)cc1	-8	4	0.9	6	12	1
COc1ccc(C)cc1NC(=O)CN1CCN(CC(=O)Nc2ccccc2F)CC1	-7	61*	0.9	6	12	0.4
Cc1cccc(-n2cnc3c(c2=O)c2nc4ccccc4nc2n3Cc2ccco2)c1	x	50	0.6	x	42	0.5

Screening results as filed in PubChem.
